Bioassay records (PubChem BioAssay)
Only some compounds are listed: those with a hit (about 3% of all), similar ones and a draw of the others.
KDM4E inh: inhibitors of human JMJD2E histone demethylase; AID 2147; JMJD2E catalytic domain, FDH-coupled NADH fluorescence (FDH is formaldehyde dehydrogenase); 230,000 compounds, 1.6% hits; Potency, µM (series often up to 57.1 µM), for inactives: at the top dose activity change, negative = inhibition, hits mostly inhibitors; active means well fitted inhibition curve with a large enough effect, not every such curve was filed as active; inconclusive means small, poorly fitted or top-dose-only effect, or another doubt; inactive means no such curve, though single readings can be large or run the other way;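 further: potency means the concentration at half of the fitted maximal effect; 0% = wells with enzyme and -100% = buffer wells without enzyme; nearly all actives have a fitted effect of over 50% in size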
Target sequence (B2RXH2 1-337 limits assumed): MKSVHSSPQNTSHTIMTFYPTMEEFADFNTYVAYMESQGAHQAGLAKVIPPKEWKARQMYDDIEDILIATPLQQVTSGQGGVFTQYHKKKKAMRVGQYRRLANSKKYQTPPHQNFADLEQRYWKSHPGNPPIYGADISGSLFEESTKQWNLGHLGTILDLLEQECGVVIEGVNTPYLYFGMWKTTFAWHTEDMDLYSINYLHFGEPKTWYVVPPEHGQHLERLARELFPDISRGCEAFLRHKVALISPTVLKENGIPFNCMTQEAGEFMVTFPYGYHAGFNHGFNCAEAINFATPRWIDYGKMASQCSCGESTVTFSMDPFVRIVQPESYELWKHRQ
Tau FP inhib: blocks human tau fibril formation measured by polarization; P10636; 280,000 compounds, 0.39% hits; Potency, µM (top dose mostly 57.7 µM), for inactives: at the top dose activity, negative = inhibition, actives largely listed as inhibitors; AID 1468; K18 P301L tau heparin fibrillization, Alexa594 FP, 6 h; further: potency means the concentration at half of the fitted maximal effect; nearly all actives have a fitted effect of over 55% in size
Target sequence (P10636 561-689 P618L limits assumed): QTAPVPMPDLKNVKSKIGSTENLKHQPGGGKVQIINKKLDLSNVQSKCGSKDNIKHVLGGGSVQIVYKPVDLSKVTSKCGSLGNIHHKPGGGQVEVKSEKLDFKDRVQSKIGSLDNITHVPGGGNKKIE
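Steps: dispense K18 P301L tau (15 uM plus 0.24 uM Alexa 594 tracer, final) in pH 7 sodium acetate; add compound; add heparin (20 uM final); incubate 6 hr, 37 C; add ThT (30 uM final); after 1 hr ambient, read FP.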
Coupling enz: coupling enzyme interference in Giardia aldolase counter-screen | coupling enzyme system counterscreen, AmpLite Red fluorescence | 290,000 compounds, 0.67% hits | activity change, negative = inhibition, % at 58.2 µM, hits read low; in the data active means activity change below about -30%
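Activity here indicates interference with the coupling reaction, not aldolase inhibition. Compounds at 57.5 uM final met coupling enzymes for 10 min at RT; substrate and AmpLite Red detection followed, with a 525/598 nm fluorescence read after 20 min.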
Tau fluor counter: counter-screen for tau fibril formation inhibitors | Potency, µM (doses to about 57.7 µM), for the others: at the highest dose activity change, negative = decrease | 280,000 compounds, 0.93% hits | tau K18 P301L Alexa594 fluorescence, heparin fibrillization; further: potency means the concentration at half of the fitted maximal effect; nearly all actives have a fitted effect of over 55% in size
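Human tau K18 P301L (15 uM unlabeled, 0.24 uM Alexa 594-labeled) in 100 mM sodium acetate pH 7 with 20 uM heparin, 6 hr at 37 C. ThT 30 uM added, 1 hr ambient; Alexa 594 FP and total fluorescence read at 555/632 nm.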
Tau ThT inhib: tau fibrillization inhibition (ThT binding); recombinant tau K18 P301L (four-repeat tau fragment), heparin-induced fibrillization, ThT fluorescence; Potency, µM (top dose mostly 57.4 µM), for inactives: top-dose activity, negative = inhibition, hits mostly inhibitors; 270,000 compounds, 2.1% hits; further: potency means the concentration at half of the fitted maximal effect; nearly all actives have a fitted effect of over 55% in size
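Tau K18 P301L fragment (15 uM unlabeled plus 0.24 uM Alexa 594-labeled) in 100 mM sodium acetate pH 7 with compound, fibrillization induced by 20 uM heparin for 6 hr at 37 C. Thioflavin T (30 uM) added, fluorescence read after 1 hr (ex 450, em 510 nm).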
* = called active by the depositor; ? = inconclusive; . = no result given; [ ] = remark or other dose. Unless noted, the call rests on the fitted dose curve; in most records, active means well fitted curve in the direction sought with a large enough effect; inconclusive means small, poorly fitted or top-dose-only effect, or another doubt; inactive means no such curve, though single readings can be large; an effect the other way counts as inactive or inconclusive. Unless noted, on the % scale 0 is the no-effect control and ±100 the full control effect.

SMILES	KDM4E inh	Tau FP inhib	Coupling enz	Tau fluor counter	Tau ThT inhib
CCOc1ccc(CNc2ccc(CNc3ncn[nH]3)cc2)cc1	-3%	9%	1	-29%	?
Cc1ccc(C(=O)Nc2cccc([N+](=O)[O-])c2)cc1S(=O)(=O)Nc1ccc(NC(=O)c2ccccc2)cc1	-5%	?	-4	4.5µM*[quencher]	-16%
O=[N+]([O-])c1cc(S(=O)(=O)Nc2ccccc2)ccc1N1CCN(c2ccc(O)cc2)CC1	3%	9%	-15	-2%	-6%
CN1CC=C2C(C#N)=C(N)C(C#N)(C#N)C(c3cccc(Cl)c3Cl)C2C1 (configuration not stated)	?	?	-6	-25%	?
COc1cccc(NC(=O)C2CCN(c3nc4ccccc4nc3C(F)(F)F)CC2)c1	.	?	.	?	-2%
Cc1cc(C)c2c(=O)n(CC(=O)N3CCC(N4CCCCC4)CC3)sc2n1	?	25µM*	4	?	25µM*
Cc1ccccc1NC(=O)CSc1nnc(-c2ccco2)c(-c2ccco2)n1	?	8.9µM*	2	?	7.9µM*
Cn1c(=O)c2c(nc(NNC(=O)C(F)(F)F)n2C)n(C)c1=O	-26%	-4%	1	-11%	-15%
O=C(O)c1ccc2nc(-c3ccco3)c(-c3ccco3)nc2c1	2%	10µM*	-35*	?	7.9µM*
Oc1ccc(N=C/C=C/c2cccc(Br)c2)cc1-c1nc2ccccc2s1	25µM*	-15%	-15	?	6.3µM*
CCCn1nc([N+](=O)[O-])c(C(C#N)c2nc3ccccc3o2)c(Cl)c1=O (configuration not stated)	5%	?	1	14µM*[quencher]	7.1µM*
COc1ccc(C(CC(=O)NCc2ccccc2)N2Cc3ccccc3C2=O)cc1 (configuration not stated)	.	7%	.	-5%	8%
S=C(Nc1ccc2cn[nH]c2c1)Nc1ccccc1Cl	1%	-15%	-47*	?	14µM*
CCN1CCN(c2csc3ccc(F)cc3c2=O)CC1	.	4%	.	-5%	?
Cc1ccc(NC(=O)CN2C(=O)COc3ccc(S(=O)(=O)N4CCCCCC4)cc32)cc1Cl	.	-19%	.	?	-6%
CC(C)(C)C1=CC(=Nc2ccccc2N)C=C(C(C)(C)C)C1=O	5%	7%	-1	18%	11%
Nc1cc(C(=O)O)c(N)c2c1C(=O)c1ccccc1C2=O	?	20µM*	-18	?	4.5µM*
Cc1cc(-c2csc(N)n2)c(C)n1Cc1ccco1	-3%	-13%	-4	?	16µM*
COc1cc(CN(C(=O)COc2ccccc2)c2ccccn2)cc(OC)c1OC	.	-4%	.	-4%	2%
CCc1ccccc1NC(=O)N(C)CCc1c(C)nn(C)c1C	.	3%	.	-16%	-6%
COc1cccc(C2=CC(c3ccc(N(C)C)cc3)n3ncnc3N2)c1 (configuration not stated)	?	-16%	-35*	?	-11%
CN(CCO)c1nc(N)c2c(N)nc3c(c2c1C#N)CC(=O)N3C1CCCC1	?	?	-38*	?	28µM*
O=C(O)CCc1ccccc1OC(=O)c1ccccc1	4%	-1%	6	6%	.
COC(=O)C1C2C=CC3(CN(CC4CCCO4)C(=O)C13)O2 (configuration not stated)	2%	6%	-79*	3%	1%
Cn1c(NNC(=O)c2ccc(C(C)(C)C)cc2)cc(=O)n(C)c1=O	-1%	2%	-34*	-8%	-15%
SMILES	KDM4E inh	Tau FP inhib	Coupling enz	Tau fluor counter	Tau ThT inhib
COc1cccc(=O)c2c(C)n(-c3ccc(C(=O)O)cc3)c(C)c12	?	?	-12	-14%	16µM*
Cc1ccc2ncccc2c1[N+](=O)[O-]	2%	11%	1	2%	-5%
CSc1ccc(CNC(=O)C2CCCN(S(=O)(=O)N(C)c3ccc(F)cc3)C2)cc1 (configuration not stated)	.	7%	.	-20%	-9%
CCc1ccccc1NC(=O)C(=O)c1cc(C)n(-c2ccccc2F)c1C	.	5%	.	-8%	1%
CC(=O)N[C@@H](C(=O)O)C(C)(C)SN=O	-16%	?	3	-20%	28µM*
COc1ccc(NC(=O)NC(C)c2c(-n3cccc3)sc3c2CCN(C)C3)c(OC)c1 (configuration not stated)	.	-1%	.	-15%	-9%
O=S(=O)(Nc1cc(Sc2cccc3cccnc23)c(O)c2ccccc12)c1ccc(F)cc1	28µM*	28µM*	-53*	14µM*[quencher]	13µM*
Nc1nonc1C(=O)NCCN=Cc1ccccc1O	5%	-5%	0	0%	2%
COc1ccc(C(=O)/C(C#N)=N/Nc2ccc([N+](=O)[O-])cc2)cc1	-24%	1%	0	?	4µM*
C(=N\Nc1nc(-c2cccnc2)nc2ccccc12)/c1ccccc1	?	-9%	1	?	-10%
COc1ccc(/C=C/C(=O)Nc2sc3c(c2C(N)=O)CCC(C)C3)cc1OC (configuration not stated)	.	0%	.	-20%	?
O=C(CSc1nc2ccc(Nc3nc(N4CCOCC4)nc(N4CCOCC4)n3)cc2s1)Nc1ccccc1Cl	.	.	0	.	.
CCOC(=O)c1c(N)ssc1=S	-12%	11µM*	-1	-27%	7.9µM*
Cc1c(Cl)cccc1N1CCn2c1nc1c2c(=O)n(CC(=O)O)c(=O)n1C	.	-7%	.	0%	3%
N[C@@H](Cc1ccc(O)cc1)C(=O)O	.	-4%	3	-3%	-5%
O=C(/C=C/c1ccco1)NC(=S)Nc1ccc(N2CCCC2)cc1	11µM*	-13%	-8	?	3.5µM*
CCOC(=O)C1(C)/C(=N/Nc2ccc(S(N)(=O)=O)cc2)C(=O)C(=O)N1c1ccccc1 (configuration not stated)	-28%	-1%	-8	-23%	11µM*
